Experimental data as given in PubChem BioAssay AID1159580 (chemical genetic matrix, 2015).
Values joined by “and” are separate entries in the source; they are usually repeats but may differ in a detail not shown here. Equal entries are not always repeated. In all, about 5,500 compounds went through this assay and about 2,000 (36%) were called active. About 18% were inconclusive and are not listed. Rule as the data show it: active = normalized growth mostly below about 0.91 (no sharp cut-off); inconclusive = no clear call, values can overlap the other calls; inactive = mostly above about 0.92. This is one part of the list. A structure can be active in one record and inactive in another.

Test: chemical genetic growth profiling, strain panel (AID 1159580);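 also: tested at 20 µM; growth read once vehicle control cultures reached saturation at 30 °C; 1 = growth at the plate median or of vehicle wells; lower values mean less growth of the strain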
Conditions: growth OD

Measured: normalized growth

CN1CCc2cccc3c2C1Cc1ccc(O)c(O)c1-3 (stereo not drawn)
active: S. cerevisiae deletion strains, locus YKL160W, strain elf1, stronger effect = lower value 0.871 | S. cerevisiae deletion strains, locus YLR027C, strain aat2, stronger effect = lower value 0.918 | S. cerevisiae deletion strains, locus YLR262C, strain YPT6 (second series), stronger effect = lower value 0.645 | S. cerevisiae deletion strains, locus YLR320W, strain mms22, stronger effect = lower value 0.8 | S. cerevisiae deletion strains, locus YLR342W, strain FKS1, stronger effect = lower value 0.855 | S. cerevisiae deletion strains, locus YMR058W, strain fet3, stronger effect = lower value 0.573 | S. cerevisiae deletion strains, locus YNL071W, strain lat1, stronger effect = lower value 0.627 | S. cerevisiae deletion strains, locus YNL209W, strain ssb2, stronger effect = lower value 0.808 | S. cerevisiae deletion strains, locus YNL248C, strain rpa49, stronger effect = lower value 0.858 | S. cerevisiae deletion strains, locus YOR070C, strain gyp1, stronger effect = lower value 0.864 | S. cerevisiae deletion strains, locus YOR083W, strain WHI5 (second series), stronger effect = lower value 0.815 | S. cerevisiae deletion strains, locus YOR083W, strain WHI5, stronger effect = lower value 0.875 | S. cerevisiae deletion strains, locus YOR106W, strain vam3, stronger effect = lower value 0.607 | S. cerevisiae deletion strains, locus YOR265W, strain rbl2, stronger effect = lower value 0.91 | S. cerevisiae deletion strains, locus YOR270C, strain vph1, stronger effect = lower value 0.597 | S. cerevisiae deletion strains, locus YPL051W, strain arl3, stronger effect = lower value 0.746 | S. cerevisiae deletion strains, locus YPL241C, strain CIN2, stronger effect = lower value 0.311
inactive: S. cerevisiae deletion strains, locus YKL009W, strain mrt4, stronger effect = lower value 1.01 | S. cerevisiae deletion strains, locus YKL068W, stronger effect = lower value 0.996 | S. cerevisiae deletion strains, locus YKL085W, strain MDH1 (second series), stronger effect = lower value 1 | S. cerevisiae deletion strains, locus YKL085W, strain MDH1, stronger effect = lower value 1 | S. cerevisiae deletion strains, locus YKL190W, strain CNB1, stronger effect = lower value 1.01 | S. cerevisiae deletion strains, locus YKR001C, strain vps1, stronger effect = lower value 1 | S. cerevisiae deletion strains, locus YKR026C, strain gcn3, stronger effect = lower value 1.01 | S. cerevisiae deletion strains, locus YKR091W, strain srl3, stronger effect = lower value 0.993 | S. cerevisiae deletion strains, locus YLL001W, strain dnm1, stronger effect = lower value 0.967 | S. cerevisiae deletion strains, locus YLL026W, stronger effect = lower value 0.988 | S. cerevisiae deletion strains, locus YLL041C, strain sdh2, stronger effect = lower value 0.995 | S. cerevisiae deletion strains, locus YLR039C, strain RIC1, stronger effect = lower value 1.04 | S. cerevisiae deletion strains, locus YLR058C, strain SHM2, stronger effect = lower value 1.01 | S. cerevisiae deletion strains, locus YLR102C, strain apc9, stronger effect = lower value 0.997 | S. cerevisiae deletion strains, locus YLR113W, strain HOG1, stronger effect = lower value 1.02 | S. cerevisiae deletion strains, locus YLR221C, strain rsa3, stronger effect = lower value 0.932 | S. cerevisiae deletion strains, locus YLR258W, strain gsy2, stronger effect = lower value 0.958 | S. cerevisiae deletion strains, locus YLR262C, strain YPT6, stronger effect = lower value 1.09 | S. cerevisiae deletion strains, locus YLR268W, strain sec22, stronger effect = lower value 1.01 | S. cerevisiae deletion strains, locus YLR330W, strain CHS5, stronger effect = lower value 1.01 | S. cerevisiae deletion strains, locus YLR342W, strain FKS1 (second series), stronger effect = lower value 1.02 | S. cerevisiae deletion strains, locus YLR357W, strain rsc2, stronger effect = lower value 0.889 | S. cerevisiae deletion strains, locus YLR370C, strain arc18, stronger effect = lower value 0.96 | S. cerevisiae deletion strains, locus YLR371W, strain rom2, stronger effect = lower value 0.996 | S. cerevisiae deletion strains, locus YLR384C, strain iki3, stronger effect = lower value 1 | S. cerevisiae deletion strains, locus YLR418C, strain cdc73, stronger effect = lower value 1.01 | S. cerevisiae deletion strains, locus YML016C, strain PPZ1, stronger effect = lower value 1.01 | S. cerevisiae deletion strains, locus YML032C, strain rad52, stronger effect = lower value 0.99 | S. cerevisiae deletion strains, locus YML120C, strain ndi1, stronger effect = lower value 0.993 | S. cerevisiae deletion strains, locus YML124C, strain tub3, stronger effect = lower value 0.99 | S. cerevisiae deletion strains, locus YMR078C, strain ctf18, stronger effect = lower value 0.988 | S. cerevisiae deletion strains, locus YMR125W, strain sto1, stronger effect = lower value 0.966 | S. cerevisiae deletion strains, locus YMR129W, stronger effect = lower value 1 | S. cerevisiae deletion strains, locus YMR205C, strain PFK2, stronger effect = lower value 0.93 | S. cerevisiae deletion strains, locus YMR223W, strain ubp8, stronger effect = lower value 0.994 | S. cerevisiae deletion strains, locus YMR231W, strain pep5, stronger effect = lower value 0.972 | S. cerevisiae deletion strains, locus YMR307W, strain GAS1, stronger effect = lower value 1.03 | S. cerevisiae deletion strains, locus YNL067W, strain RPL9B, stronger effect = lower value 0.998 | S. cerevisiae deletion strains, locus YNL128W, strain TEP1, stronger effect = lower value 1.01 and 0.937 | S. cerevisiae deletion strains, locus YNL153C, strain GIM3, stronger effect = lower value 1 | S. cerevisiae deletion strains, locus YNL175C, strain NOP13, stronger effect = lower value 0.96 | S. cerevisiae deletion strains, locus YNL183C, strain NPR1, stronger effect = lower value 0.984 | S. cerevisiae deletion strains, locus YNL197C, strain WHI3, stronger effect = lower value 0.931 | S. cerevisiae deletion strains, locus YNL224C, strain SQS1, stronger effect = lower value 1.05 | S. cerevisiae deletion strains, locus YNL233W, strain BNI4, stronger effect = lower value 1.01 | S. cerevisiae deletion strains, locus YNL250W, strain rad50, stronger effect = lower value 1.01 | S. cerevisiae deletion strains, locus YNL271C, strain bni1, stronger effect = lower value 0.985 | S. cerevisiae deletion strains, locus YNL298W, strain CLA4, stronger effect = lower value 0.992 | S. cerevisiae deletion strains, locus YNL307C, strain MCK1, stronger effect = lower value 0.991 | S. cerevisiae deletion strains, locus YNL322C, strain KRE1 (second series), stronger effect = lower value 1.01 | S. cerevisiae deletion strains, locus YNR049C, strain mso1, stronger effect = lower value 0.98 | S. cerevisiae deletion strains, locus YNR052C, strain pop2, stronger effect = lower value 0.987 | S. cerevisiae deletion strains, locus YOL006C, strain TOP1, stronger effect = lower value 0.926 | S. cerevisiae deletion strains, locus YOL012C, strain htz1 1.12 | S. cerevisiae deletion strains, locus YOL147C, strain pex11, stronger effect = lower value 0.992 | S. cerevisiae deletion strains, locus YOR001W, strain rrp6, stronger effect = lower value 0.944 | S. cerevisiae deletion strains, locus YOR061W, strain CKA2, stronger effect = lower value 1.02 | S. cerevisiae deletion strains, locus YOR069W, strain VPS5, stronger effect = lower value 1.01 | S. cerevisiae deletion strains, locus YOR080W, strain dia2, stronger effect = lower value 0.993 | S. cerevisiae deletion strains, locus YOR136W, strain idh2, stronger effect = lower value 0.987 | S. cerevisiae deletion strains, locus YOR144C, strain elg1, stronger effect = lower value 0.998 | S. cerevisiae deletion strains, locus YOR184W, strain ser1, stronger effect = lower value 1.02 | S. cerevisiae deletion strains, locus YOR231W, strain MKK1, stronger effect = lower value 1.06 | S. cerevisiae deletion strains, locus YOR290C, strain snf2, stronger effect = lower value 0.979 | S. cerevisiae deletion strains, locus YOR316C, strain cot1, stronger effect = lower value 0.992 | S. cerevisiae deletion strains, locus YPL078C, strain atp4, stronger effect = lower value 0.988 | S. cerevisiae deletion strains, locus YPL106C, strain sse1, stronger effect = lower value 0.94 | S. cerevisiae deletion strains, locus YPL240C, strain hsp82, stronger effect = lower value 1.01 | S. cerevisiae deletion strains, locus YPL256C, strain CLN2, stronger effect = lower value 1.06 | S. cerevisiae deletion strains, locus YPR119W, strain clb2, stronger effect = lower value 0.994 | S. cerevisiae deletion strains, locus YPR141C, strain kar3, stronger effect = lower value 0.997 | S. cerevisiae deletion strains, locus YPR163C, strain tif3, stronger effect = lower value 0.986 | S. cerevisiae deletion strains, locus YPR167C, strain met16, stronger effect = lower value 0.998 | S. cerevisiae deletion strains, strain wtn01, stronger effect = lower value 1 | S. cerevisiae strains, strain wild type, stronger effect = lower value 1.01
1 (inactive) and 0.35 (active): S. cerevisiae deletion strains, locus YJR075W, strain HOC1, stronger effect = lower value
